# From the supplement of paper PMC8728848
# This excerpt belongs to a sample that is enriched for the strongest signals.
# What was measured:
# Test in all cases: glycan array binding signal (z-score within array); higher = stronger binding
# Details in all cases: glycan notation: IUPAC condensed, linker removed
# Fuc(a1-2)Gal = biological target: Fuc(a1-2)Gal
# How it was run: (§1)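 The binding signal is a Z-score computed within each array. Data were drawn from 3228 arrays in the Consortium for Functional Glycomics database, restricted to those with a known protein sequence. Scores were averaged over arrays of the same protein sequence at different concentrations or buffers, and over linkers, and negative values can be taken as non-binding.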
# Fuc(a1-2)Gal(b1-3)GlcNAc = biological target: Fuc(a1-2)Gal(b1-3)GlcNAc
# How it was run: as §1
# [1] = biological target: Fuc(a1-2)Gal(b1-4)[Fuc(a1-3)]GlcNAc
# How it was run: as §1
# [2] = biological target: Fuc(a1-3)[Gal(b1-4)]GlcNAc
# How it was run: as §1
# [3] = biological target: Fuc(a1-3)[Gal3S(b1-4)]Glc6S
# How it was run: as §1
# [4] = biological target: Fuc(a1-3)[Gal3S(b1-4)]GlcNAc6S
# How it was run: as §1
# Fuc(b1-3)GlcNAc = biological target: Fuc(b1-3)GlcNAc
# How it was run: as §1
# Gal(b1-3)Gal = biological target: Gal(b1-3)Gal
# How it was run: as §1
# [5] = biological target: Gal(b1-4)GlcNAc(b1-6)GalNAc
# How it was run: as §1
# Gal3S(b1-4)GlcNAc = biological target: Gal3S(b1-4)GlcNAc
# How it was run: as §1
# Gal3S6S(b1-4)GlcNAc6S = biological target: Gal3S6S(b1-4)GlcNAc6S
# How it was run: as §1
# Gal4S(b1-4)GlcNAc = biological target: Gal4S(b1-4)GlcNAc
# How it was run: as §1
# Gal6S(b1-4)Glc6S = biological target: Gal6S(b1-4)Glc6S
# How it was run: as §1
# [6] = biological target: GlcNAc(b1-3)Gal(b1-3)GalNAc
# How it was run: as §1
# Man(a1-3)[Man(a1-6)]Man = biological target: Man(a1-3)[Man(a1-6)]Man
# How it was run: as §1
# [7] = biological target: Neu5Ac9Ac(a2-6)Gal(b1-4)GlcNAc
# How it was run: as §1
# Fuc(a1-2)Gal(b1-4)Glc6S = biological target: Fuc(a1-2)Gal(b1-4)Glc6S
# How it was run: as §1
# [8] = biological target: Fuc(a1-2)[Gal(a1-4)]Gal(b1-4)GlcNAc
# How it was run: as §1
# Gal(a1-3)GalNAc = biological target: Gal(a1-3)GalNAc
# How it was run: as §1
# Gal(b1-3)GalNAc = biological target: Gal(b1-3)GalNAc
# How it was run: as §1
# Gal(b1-4)Glc = biological target: Gal(b1-4)Glc
# How it was run: as §1
# [9] = biological target: Gal(b1-4)GlcNAc(a1-6)Gal(b1-4)GlcNAc
# How it was run: as §1
# [10] = biological target: Gal(b1-4)GlcNAc(b1-3)Gal(b1-4)Glc
# How it was run: as §1
# Gal3S(b1-3)GalNAc = biological target: Gal3S(b1-3)GalNAc
# How it was run: as §1
# [11] = biological target: GlcNAc(b1-2)Man(a1-3)[GlcNAc(b1-2)Man(a1-6)]Man(b1-4)GlcNAc(b1-4)GlcNAc
# How it was run: as §1
# [12] = biological target: GlcNAc(b1-3)[GlcNAc(b1-6)]GalNAc
# How it was run: as §1
# [13] = biological target: GlcNAc(b1-4)GlcNAc(b1-4)GlcNAc(b1-4)GlcNAc(b1-4)GlcNAc(b1-4)GlcNAc
# How it was run: as §1
# Kdn(a2-3)Gal(b1-4)GlcNAc = biological target: Kdn(a2-3)Gal(b1-4)GlcNAc
# How it was run: as §1
# [14] = biological target: Man(a1-3)[Man(a1-6)]Man(a1-6)[Man(a1-3)]Man(b1-4)GlcNAc(b1-4)GlcNAc
# How it was run: as §1
# [15] = biological target: Man(a1-3)[Man(a1-6)]Man(b1-4)GlcNAc(b1-4)GlcNAc
# How it was run: as §1
# [16] = biological target: Neu5Ac(a2-3)Gal(b1-3)GalNAc6S
# How it was run: as §1
# [17] = biological target: Neu5Ac(a2-3)Gal(b1-3)[Fuc(a1-4)]GlcNAc
# How it was run: as §1
# [18] = biological target: Neu5Ac(a2-3)Gal(b1-3)[Fuc(a1-4)]GlcNAc(b1-3)Gal(b1-4)[Fuc(a1-3)]GlcNAc
# How it was run: as §1
# [19] = biological target: Neu5Ac(a2-3)Gal(b1-3)[Neu5Ac(a2-6)]GalNAc
# How it was run: as §1
# [20] = biological target: Neu5Ac(a2-3)Gal(b1-4)GlcNAc(b1-3)Gal(b1-3)GlcNAc
# How it was run: as §1
# [21] = biological target: Neu5Ac(a2-3)Gal(b1-4)[Fuc(a1-3)]GlcNAc(b1-6)[Gal(b1-3)]GalNAc
# How it was run: as §1
# [22] = biological target: Neu5Ac(a2-3)Gal(b1-4)[Fuc(a1-3)]GlcNAc6S
# How it was run: as §1
# [23] = biological target: Neu5Ac(a2-3)[Neu5Ac(a2-6)]GalNAc
# How it was run: as §1
# [24] = biological target: Neu5Ac(a2-6)GalNAc(b1-4)GlcNAc
# How it was run: as §1
# [25] = biological target: Neu5Gc(a2-3)Gal(b1-3)[Fuc(a1-4)]GlcNAc
# How it was run: as §1
# [26] = biological target: Neu5Ac(a2-3)Gal(b1-4)[Fuc(a1-3)]GlcNAc(b1-6)[Neu5Ac(a2-3)Gal(b1-3)]GalNAc
# How it was run: as §1
# [27] = biological target: Neu5Ac(a2-3)[GalNAc(b1-4)]Gal(b1-4)Glc
# How it was run: as §1
# [28] = biological target: Neu5Ac(a2-6)Gal(b1-4)GlcNAc(b1-2)Man(a1-6)Man(b1-4)GlcNAc(b1-4)GlcNAc
# How it was run: as §1
# [29] = biological target: Neu5Ac(a2-6)Gal(b1-4)GlcNAc(b1-2)Man(a1-6)[Man(a1-3)]Man(b1-4)GlcNAc(b1-4)GlcNAc
# How it was run: as §1
# [30] = biological target: Neu5Ac(a2-8)Neu5Ac(a2-3)Gal(b1-4)Glc
# How it was run: as §1
# [31] = biological target: Neu5Ac(a2-8)Neu5Ac(a2-8)Neu5Ac(a2-3)Gal(b1-4)Glc
# How it was run: as §1
# Neu5Gc(a2-3)Gal(b1-4)Glc = biological target: Neu5Gc(a2-3)Gal(b1-4)Glc
# How it was run: as §1
binder,measurement,setting,value
Fap1 (Streptococcus parasanguis) (protein) KATSKGTEEKQDSVRENLDKMISEAEVLNDMAARKLITLDAEQQLELMKSLVATQSQLEATKNLIGDPNATVADLQIAYTTLGNNTQALGNELIKLNPNGQIYAVLNNTEASRAATLRSTTTGTKTTFTISDFSNGGTQYYWAGGNANNLKNPISSISAVYDSATGKISWTVEYDPTTILKSPALKTLKTYTGIYIDTSSDSKLSTPTNVLIDGAATNPVTNFYGNGSKGIEYVSKGTTKGVTKHTITFDTAFSGRANDLADLEIKMLAATTLSDPHFYEDGSKGNYGRYNGQTAPYVIANDSGTAIGGYQVSGVNADSIPSDTT,glycan array binding signal (z-score),Fuc(a1-2)Gal,1.54
same,glycan array binding signal (z-score),Fuc(a1-2)Gal(b1-3)GlcNAc,0.203
same,glycan array binding signal (z-score),[1],0.342
same,glycan array binding signal (z-score),[2],0.377
same,glycan array binding signal (z-score),[3],0.012
same,glycan array binding signal (z-score),[4],2.23
same,glycan array binding signal (z-score),Fuc(b1-3)GlcNAc,0.144
same,glycan array binding signal (z-score),Gal(b1-3)Gal,-0.318
same,glycan array binding signal (z-score),[5],0.546
same,glycan array binding signal (z-score),Gal3S(b1-4)GlcNAc,-0.22
same,glycan array binding signal (z-score),Gal3S6S(b1-4)GlcNAc6S,1.8
same,glycan array binding signal (z-score),Gal4S(b1-4)GlcNAc,1.82
same,glycan array binding signal (z-score),Gal6S(b1-4)Glc6S,-0.521
same,glycan array binding signal (z-score),[6],2.08
same,glycan array binding signal (z-score),Man(a1-3)[Man(a1-6)]Man,0.624
same,glycan array binding signal (z-score),[7],0.638
"P-Selectin (Homo sapiens), P16109 (protein) MANCQIAILYQRFQRVVFGISQLLCFSALISELTNQKEVAAWTYHYSTKAYSWNISRKYCQNRYTDLVAIQNKNEIDYLNKVLPYYSSYYWIGIRKNNKTWTWVGTKKALTNEAENWADNEPNNKRNNEDCVEIYIKSPSAPGKWNDEHCLKKKHALCYTASCQDMSCSKQGECLETIGNYTCSCYPGFYGPECEYVRECGELELPQHVLMNCSHPLGNFSFNSQCSFHCTDGYQVNGPSKLECLASGIWTNKPPQCLAAQCPPLKIPERGNMTCLHSAKAFQHQSSCSFSCEEGFALVGPEVVQCTASGVWTAPAPVCKAVQCQHLEAPSEGTMDCVHPLTAFAYGSSCKFECQPGYRVRGLDMLRCIDSGHWSAPLPTCEAISCEPLESPVHGSMDCSPSLRAFQYDTNCSFRCAEGFMLRGADIVRCDNLGQWTAPAPVCQALQCQDLPVPNEARVNCSHPFGAFRYQSVCSFTCNEGLLLVGASVLQCLATGNWNSVPPECQAIPCTPLLSPQNGTMTCVQPLGSSSYKSTCQFICDEGYSLSGPERLDCTRSGRWTDSPPMCEAIKCPELFAPEQGSLDCSDTRGEFNVGSTCHFSCDNGFKLEGPNNVECTTSGRWSATPPTCKGIASLPTPGLQCPALTTPGQGTMYCRHHPGTFGFNTTCYFGCNAGFTLIGDSTLSCRPSGQWTAVTPACRAVKCSELHVNKPIAMNCSNLWGNFSYGSICSFHCLEGQLLNGSAQTACQENGHWSTTVPTCQAGPLTIQEASTSITAYKSEGESAEFSFPLNLGEESLQGELRWKAEKAPSSQSWITFSLKNQKVSVQKSTSNPKFQLSETLPLTLQIPQVSLQFAGSGNLTLTLDRGILYQEVNLVVMKVTQPDSNTLTCEVMGPTSPKMRLILKQENQEARVSRQEKVIQVQAPEAGVWQCLLSEGEEVKMDSKIQVLSKGLNSGGGSGGGTGGGDLAPQMLRELQETNAALQDVRELLRQQVKEITFLKNTVMECDACGLDRNLPPLAPLGPHPETLVKVKDAEDQLGARVGYIELDLNSGKILESFRPEERFPMMSTFKVLLCGAVLSRIDAGQEQLGRRIHYSQNDLVEYSPVTEKHLTDGMTVRELCSAAITMSDNTAANLLLTTIGGPKELTAFLHNMGDHVTRLDRWEPELNEAIPNDERDTTMPVAMATTLRKLLTGELLTLASRQQLIDWMEADKVAGPLLRSALPAGWFIADKSGAGERGSRGIIAALGPDGKPSRIVVIYTTGSQATMDERNRQIAEIGASLIKHWGPDYKDHDGDYKDHDIDYKDDDDKGPHHHHHH",glycan array binding signal (z-score),Fuc(a1-2)Gal,-0.092
same,glycan array binding signal (z-score),Fuc(a1-2)Gal(b1-4)Glc6S,-0.268
same,glycan array binding signal (z-score),[8],-0.151
same,glycan array binding signal (z-score),Gal(a1-3)GalNAc,-0.071
same,glycan array binding signal (z-score),Gal(b1-3)GalNAc,-0.218
same,glycan array binding signal (z-score),Gal(b1-4)Glc,-0.174
same,glycan array binding signal (z-score),[9],-0.301
same,glycan array binding signal (z-score),[10],-0.219
same,glycan array binding signal (z-score),Gal3S(b1-3)GalNAc,-0.113
same,glycan array binding signal (z-score),Gal3S6S(b1-4)GlcNAc6S,4.08
same,glycan array binding signal (z-score),[11],-0.237
same,glycan array binding signal (z-score),[12],-0.329
same,glycan array binding signal (z-score),[13],-0.163
same,glycan array binding signal (z-score),Kdn(a2-3)Gal(b1-4)GlcNAc,-0.191
same,glycan array binding signal (z-score),[14],-0.052
same,glycan array binding signal (z-score),[15],0.332
same,glycan array binding signal (z-score),[16],0.282
same,glycan array binding signal (z-score),[17],6.36
same,glycan array binding signal (z-score),[18],3.52
same,glycan array binding signal (z-score),[19],0.025
same,glycan array binding signal (z-score),[20],-0.141
same,glycan array binding signal (z-score),[21],0.071
same,glycan array binding signal (z-score),[22],9.93
same,glycan array binding signal (z-score),[23],-0.109
same,glycan array binding signal (z-score),[24],-0.322
same,glycan array binding signal (z-score),[25],4.38
"Spy0252 (Streptococcus pyogenes), Q9A1I9_STRP1 (protein) MNMKKLASLAMLGASVLGLAACGGKSQKEAGASKSDTAKTEITWWAFPVFTQEKAEDGVGTYEKKLIAAFEKANPEIKVKLETIDFTSGPEKITTAIEAGTAPDVLFDAPGRIIQYGKNGKLADLNDLFTEEFTKDVNNDKLIQASKAGDTAYMYPISSAPFYMALNKKMLKDAGVLDLVKEGWTTDDFEKVLKALKDKGYNPGSFFANGQGGDQGPRAFFANLYSSHITDDKVTKYTTDDANSIKAMTKISNWIKDGLMMNGSQYDGSADIQNFANGQTSFTILWAPAQPGIQAKLLEASKVDYLEIPFPSDDGKPELEYLVNGFAVFNNKDEQKVAASKTFIQFIADDKEWGPKNVVRTGAFPVRTSYGDLYKDKRMEKIAEWTKFYSPYYNTIDGFAEMRTLWFPMVQAVSNGDEKPEDALKAFTEKANKTIKKTQ",glycan array binding signal (z-score),[26],-0.157
same,glycan array binding signal (z-score),[22],-0.278
same,glycan array binding signal (z-score),[27],-0.266
same,glycan array binding signal (z-score),[28],-0.277
same,glycan array binding signal (z-score),[29],-0.26
same,glycan array binding signal (z-score),[30],7.23
same,glycan array binding signal (z-score),[31],7.09
same,glycan array binding signal (z-score),[7],-0.248
same,glycan array binding signal (z-score),Neu5Gc(a2-3)Gal(b1-4)Glc,5.2
